LEDGF integ inh – blocks HIV-1 LEDGF/p75-dependent DNA integration; 0.64% of 370,000 active; inhibition, % at 3.7 µM; AID 743269; TR-FRET IN-LEDGF/p75 DNA integration, Eu/Cy5;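 active means inhibition above the screen-wide mean plus 3 SD, cut at about 13% in these data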;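 further: signal is the Cy5 over europium emission ratio at 671 and 618 nm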
PLC-beta3 inh – blocks human PLC-beta3 enzyme activity; inhibition, % at 12.2 µM; AID 720704; Purified PLC-beta3, fluorogenic substrate, fluorescence; Q01970; 0.18% of 370,000 active; in the data active means inhibition above about 11%
MBD2 inh – blocks human MBD2 binding to methylated DNA. Q9UBB5. TR-FRET, MBD2 binding to methylated oligonucleotide. inhibition, % at 4.4 µM. 0.31% of 370,000 active. AID 686964; in the data active means inhibition above about 13%
UHRF1 binding – blocks human UHRF1 binding to methylated DNA; UHRF1 binding to methylated oligo, TR-FRET; 0.75% of 370,000 active; inhibition, % at 4.4 µM; Q96T88;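 further: UHRF1 SRA domain binding a hemimethylated CpG hairpin DNA probe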
PLC-gamma1 inh – PLC-gamma1 (human) inhibition, primary screen; inhibition, % at 12.2 µM; 0.84% of 370,000 active; AID 720700; P19174; purified PLC-gamma1, fluorogenic substrate, fluorescence; in the data active means inhibition above about 9.5%
UHRF1 DNA bind – counter-screen for MBD2 inhibitors: human UHRF1 methylated DNA binding inhibitors | inhibition, % at 4.4 µM | shares compounds with MBD2 inh | AID 720530 | UHRF1 binding to methylated oligonucleotide, TR-FRET | 25% of 1,000 active;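 further: UHRF1 SRA domain binding a labeled hemimethylated CpG hairpin DNA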
MBD2 DBD conf – confirmation of human MBD2-DBD methylated oligonucleotide binding inhibitors | inhibition, % at 4.4 µM | shares compounds with MBD2 inh | AID 720531 | TR-FRET MBD2-DBD binding to methylated oligonucleotide | 26% of 1,000 active; in the data active means inhibition above about 14%
Large screens that a line does not name were inactive (follow-up assays come after a bar, where shown). Compounds with a hit are over-represented: about 2.4% of the library has one in this group of screens. Unless noted, no stated cut-off is given here; in the data, active means inhibition above about 21%; inactive means the rest.

COc1cc(OC)cc(-c2sc3ccc(OC)cc3c2C#CC2(N)CCCCC2)c1	MBD2 inh 13.9, UHRF1 binding 28.8 | UHRF1 DNA bind inactive | MBD2 DBD conf inactive
COc1ccc(-c2cc(C(=O)NN=C/C(C)=C/c3ccccc3)[nH]n2)cc1	none
Cc1c(CC(=O)O)c(=O)oc2c(C)c3occ(-c4ccc(Br)cc4)c3cc12	MBD2 inh 29.8 | UHRF1 DNA bind inactive | MBD2 DBD conf inactive
CNC(C)C(=O)NC(C(=O)N1CCCC1C(=O)NNc1ccccc1)C(C)C (stereo not drawn)	MBD2 inh 45.5, UHRF1 binding 56.1 | UHRF1 DNA bind inactive | MBD2 DBD conf inactive
CC(C)(C)C(=O)Nc1cc(S(=O)(=O)N2CCCCC2)ccc1N1CCCCC1	MBD2 inh 14.2 | UHRF1 DNA bind inactive | MBD2 DBD conf inactive
Cc1ccc(C)c(NC(=O)Cn2nc(C)c3ccccc3c2=O)c1	MBD2 inh 16.6 | UHRF1 DNA bind inactive | MBD2 DBD conf inactive
CCOC(=O)c1c(-n2c(C)cc(C=O)c2C)sc2c1CCCC2	none
O=C1CC(c2ccc(S(=O)(=O)N3CCN(c4ccccc4)CC3)cc2)CN1 (stereo not drawn)	MBD2 inh 32.5 | UHRF1 DNA bind inactive | MBD2 DBD conf inactive
CCc1ccc(/C=C2\SC(=S)N(CCCC(=O)Nc3cc(C)on3)C2=O)cc1	MBD2 inh 14.7 | UHRF1 DNA bind inactive | MBD2 DBD conf inactive
COC(=O)[C@]12C[C@H](CC(=O)N3CCSCC3)C(=O)N(Cc3ccc4c(c3)OCO4)C1=C[C@H](C(C)C)O[C@@H]2C1CC1	none
CCSc1nc(C)nc2sc(C)c(C)c12	MBD2 inh 29.0 | UHRF1 DNA bind inactive | MBD2 DBD conf inactive
CCCCCCn1cc(CN2CC=CS2(=O)=O)nn1	none
CCOc1cccc(CN2CCCC(CNC(=O)c3cccc(OC)c3OC)C2)c1 (stereo not drawn)	MBD2 inh 15.8 | UHRF1 DNA bind inactive | MBD2 DBD conf inactive
COc1ccc(S[C@]2(C(=O)N(C)C)CC(=O)N(C(=O)c3ccccc3)[C@@H]2c2ccc(OC)cc2)cc1	none
Cn1cccc1C(=O)N1CCN(S(=O)(=O)c2ccc(C(C)(C)C)cc2)CC1	none
CC(C)(C)c1ccc(S(=O)(=O)NCC2CCCO2)cc1 (stereo not drawn)	none
O=c1cc(-c2ccc(Br)cc2)[nH][nH]1	none
COC(=O)CCC(=O)N1C2=NC3=C(C(=O)N(Cc4ccc5c(c4)OCO5)C3=O)C3N(C)c4ccccc4[C@]23C[C@H]1CO (stereo partly drawn)	none
COCCN1Cc2cc(C(=O)OC)c3c(c2C1=O)c1cc(OC)ccc1n3C(=O)c1ccccc1	none
C#CCN1C(C(=O)OC)CN(CCCCCC)CCS1(=O)=O (stereo not drawn)	none
CC1CCCCN1C(=O)Cc1ccc(Cl)cc1 (stereo not drawn)	none
O=C(Nc1c[nH]c(=O)[nH]c1=O)c1cc([N+](=O)[O-])cc([N+](=O)[O-])c1	MBD2 inh 29.3 | UHRF1 DNA bind inactive | MBD2 DBD conf inactive
Cc1ccccc1CC1(CO)CCCN(C(=O)CCC(=O)c2ccccc2)C1 (stereo not drawn)	none
Cc1cc(C)c2nc3nc(C)c(C)cc3c(N)c2c1	MBD2 inh 21.5, UHRF1 binding 25.5 | UHRF1 DNA bind 41.4 | MBD2 DBD conf 37.6
CC1CCCCN1C(=O)CNCc1ccc(F)cc1 (stereo not drawn)	MBD2 inh 36.8 | UHRF1 DNA bind inactive | MBD2 DBD conf inactive
CN(C(=O)COC(=O)c1cncc(Br)c1)C1CCS(=O)(=O)C1 (stereo not drawn)	none
O=C(NCCCN1CCOCC1)C(=O)NCc1ccc(Cl)cc1	MBD2 inh 13.1 | UHRF1 DNA bind inactive | MBD2 DBD conf inactive
COC(=O)c1ccc(NC(=O)CCc2nnc3ccc(NCc4ccco4)nn23)cc1	MBD2 inh 14.2 | UHRF1 DNA bind inactive | MBD2 DBD conf inactive
CCCCNC(=O)Cn1c(-c2ccc(OC)cc2)noc1=O	MBD2 inh 13.7 | UHRF1 DNA bind inactive | MBD2 DBD conf inactive
CC1(C)CC(=O)C=C(NCc2ccco2)C1	MBD2 inh 34.8 | UHRF1 DNA bind inactive | MBD2 DBD conf inactive
COc1ccc(Cc2nnc(NC(=O)C3CCCO3)s2)cc1 (stereo not drawn)	MBD2 inh 15.3 | UHRF1 DNA bind inactive | MBD2 DBD conf inactive
Cn1cccc1/C=N/NC(=O)c1cccnc1	none
COc1cccc(C(=O)Nc2ccc(Oc3cccc(C(F)(F)F)c3)nc2)c1	MBD2 inh 13.5 | UHRF1 DNA bind inactive | MBD2 DBD conf inactive
CCN(CC)C(=O)CC[C@H]1CC[C@]2(CCCN(Cc3ccc(OC)cc3)C2)O1	none
CCC(C)Nc1nc(C)nc2c1nnn2Cc1ccccc1 (stereo not drawn)	none
NS(=O)(=O)c1ccc(NC(CNS(=O)(=O)c2ccccc2)c2ccccc2)cc1 (stereo not drawn)	MBD2 inh 13.8 | UHRF1 DNA bind inactive | MBD2 DBD conf inactive
CCOc1ccc(OCC)c(NC(=O)C2CCN(S(=O)(=O)c3cccnc3)CC2)c1	none
CC1CCC(NCc2ccco2)CC1 (stereo not drawn)	MBD2 inh 18.0 | UHRF1 DNA bind inactive | MBD2 DBD conf inactive
N#Cc1cccc(NC(=O)c2cc(C3CCCCN3C(=O)c3ccc4c(c3)CCO4)on2)c1 (stereo not drawn)	MBD2 inh 53.2 | UHRF1 DNA bind inactive | MBD2 DBD conf inactive
CCCC(=O)Nc1ccc(NC(=O)CCc2ccccc2)cn1	MBD2 inh 68.7 | UHRF1 DNA bind inactive | MBD2 DBD conf inactive
O=C(NCc1ccccc1Cl)C1CCN(S(=O)(=O)N2CCCCC2)CC1	MBD2 inh 19.6, UHRF1 binding 24.8 | UHRF1 DNA bind inactive | MBD2 DBD conf inactive
COc1cccc2c1C(=O)c1c(O)c3c(c(O)c1C2=O)C[C@@](O)(C(C)=O)C[C@@H]3O[C@H]1C[C@H](N)[C@H](O)[C@H](C)O1	MBD2 inh 107.0, UHRF1 binding 91.1 | UHRF1 DNA bind 97.8 | MBD2 DBD conf 109.8
CCN(CC)CCNC(=O)C1c2cc(OC)c(OC)cc2C(=O)N(C)C1c1cccs1 (stereo not drawn)	MBD2 inh 42.3 | UHRF1 DNA bind inactive | MBD2 DBD conf inactive
Cc1ccc2c(CN3CCCCC3)cc(=O)oc2c1C	none
O=C(c1ccc(F)cc1Cl)N1CCCC(c2nc(-c3cccs3)no2)C1 (stereo not drawn)	none
C=CS(=O)(=O)N(Cc1ccc(F)cc1)C(=C)C(=O)OC	none
O=C(c1sccc1Cl)N1CCC(n2nnc3ncccc32)CC1	none

Screening data as filed in PubChem.
